From PubChem BioAssay AID1159580 (chemical genetic matrix, 2015)
Screen size: about 5,500 compounds; about 2,000 (36%) were called active. Roughly 18% stayed inconclusive and do not appear here. Cut-off read from the data, not from the text of the source: active = normalized growth mostly below about 0.91 (no sharp cut-off); inconclusive = no clear call, values can overlap the other calls; inactive = mostly above about 0.92. The list shows a part of the results.

Assay: chemical genetic growth profiling, strain panel (AID 1159580);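 note: tested at 20 µM; growth read once vehicle control cultures reached saturation at 30 °C; 1 = growth at the plate median or of vehicle wells; lower values mean less growth of the strain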
Settings: growth OD
[1] = S. cerevisiae deletion strains, locus YDR150W, strain NUM1, active compounds read low
[2] = S. cerevisiae deletion strains, locus YNL322C, strain KRE1, active compounds read low
[3] = S. cerevisiae deletion strains, locus YPL241C, strain CIN2, active compounds read low

Measured: normalized growth

O=C(O)/C=C1\CCCc2ccccc2C1O (stereo unspecified)
inactive: S. cerevisiae deletion strains, locus YAL013W, strain DEP1, active compounds read low 1.01 | S. cerevisiae deletion strains, locus YBR021W, strain FUR4, active compounds read low 1.01 | S. cerevisiae deletion strains, locus YBR229C, strain ROT2, active compounds read low 0.965 | S. cerevisiae deletion strains, locus YCL029C, strain bik1, active compounds read low 0.982 | S. cerevisiae deletion strains, locus YDL035C, strain GPR1, active compounds read low 0.993 | S. cerevisiae deletion strains, locus YDL074C, strain BRE1, active compounds read low 0.96 | S. cerevisiae deletion strains, locus YDL101C, strain DUN1, active compounds read low 0.988 | S. cerevisiae deletion strains, locus YDL134C, strain PPH21, active compounds read low 0.992 | S. cerevisiae deletion strains, locus YDL185W, strain tfp1, active compounds read low 0.945 | S. cerevisiae deletion strains, locus YDL192W, strain arf1, active compounds read low 0.977 | S. cerevisiae deletion strains, locus YDR101C, strain arx1, active compounds read low 0.993 | [1] 0.991 | S. cerevisiae deletion strains, locus YDR162C, strain NBP2, active compounds read low 0.987 | S. cerevisiae deletion strains, locus YDR318W, strain mcm21, active compounds read low 0.985 | S. cerevisiae deletion strains, locus YDR388W, active compounds read low 0.989 | S. cerevisiae deletion strains, locus YDR502C, strain sam2, active compounds read low 0.976 | S. cerevisiae deletion strains, locus YEL061C, strain CIN8, active compounds read low 0.995 | S. cerevisiae deletion strains, locus YER110C, active compounds read low 0.982 | S. cerevisiae deletion strains, locus YER155C, strain BEM2, active compounds read low 1.01 | S. cerevisiae deletion strains, locus YER167W, strain BCK2, active compounds read low 0.998 | S. cerevisiae deletion strains, locus YGL078C, strain dbp3, active compounds read low 0.992 | S. cerevisiae deletion strains, locus YGL086W, strain mad1, active compounds read low 0.991 | S. cerevisiae deletion strains, locus YGL248W, strain PDE1, active compounds read low 0.979 | S. cerevisiae deletion strains, locus YGR078C, strain PAC10, active compounds read low 1 | S. cerevisiae deletion strains, locus YGR135W, strain pre9, active compounds read low 0.98 | S. cerevisiae deletion strains, locus YGR229C, strain SMI1, active compounds read low 0.997 | S. cerevisiae deletion strains, locus YGR252W, strain gcn5, active compounds read low 0.962 | S. cerevisiae deletion strains, locus YHR030C, strain SLT2, active compounds read low 1.01 | S. cerevisiae deletion strains, locus YHR079C, strain IRE1 (second series), active compounds read low 0.992 | S. cerevisiae deletion strains, locus YHR094C, strain hxt1, active compounds read low 0.984 | S. cerevisiae deletion strains, locus YHR129C, strain ARP1, active compounds read low 0.992 | S. cerevisiae deletion strains, locus YHR200W, strain rpn10, active compounds read low 0.989 | S. cerevisiae deletion strains, locus YIL066C, strain RNR3, active compounds read low 0.996 | S. cerevisiae deletion strains, locus YIL073C, strain SPO22, active compounds read low 0.974 | S. cerevisiae deletion strains, locus YIL125W, strain kgd1, active compounds read low 0.975 | S. cerevisiae deletion strains, locus YIR030C, strain dcg1, active compounds read low 0.988 | S. cerevisiae deletion strains, locus YJL095W, strain BCK1, active compounds read low 1.01 | S. cerevisiae deletion strains, locus YJL134W, strain LCB3, active compounds read low 0.986 | S. cerevisiae deletion strains, locus YJL168C, strain set2, active compounds read low 0.986 | S. cerevisiae deletion strains, locus YJL187C, strain SWE1 (second series), active compounds read low 0.99 | S. cerevisiae deletion strains, locus YJR043C, strain POL32, active compounds read low 0.998 | S. cerevisiae deletion strains, locus YJR075W, strain HOC1, active compounds read low 0.985 | S. cerevisiae deletion strains, locus YKL009W, strain mrt4, active compounds read low 0.955 | S. cerevisiae deletion strains, locus YKL068W, active compounds read low 0.981 | S. cerevisiae deletion strains, locus YKL085W, strain MDH1 (second series), active compounds read low 0.98 | S. cerevisiae deletion strains, locus YKL085W, strain MDH1, active compounds read low 0.98 | S. cerevisiae deletion strains, locus YKL190W, strain CNB1, active compounds read low 0.996 | S. cerevisiae deletion strains, locus YKR001C, strain vps1, active compounds read low 0.978 | S. cerevisiae deletion strains, locus YLR039C, strain RIC1, active compounds read low 0.944 | S. cerevisiae deletion strains, locus YLR058C, strain SHM2, active compounds read low 0.988 | S. cerevisiae deletion strains, locus YLR102C, strain apc9, active compounds read low 0.977 | S. cerevisiae deletion strains, locus YLR262C, strain YPT6, active compounds read low 0.937 | S. cerevisiae deletion strains, locus YLR268W, strain sec22, active compounds read low 0.984 | S. cerevisiae deletion strains, locus YLR330W, strain CHS5, active compounds read low 0.998 | S. cerevisiae deletion strains, locus YLR342W, strain FKS1 (second series), active compounds read low 0.983 | S. cerevisiae deletion strains, locus YLR371W, strain rom2, active compounds read low 0.975 | S. cerevisiae deletion strains, locus YLR418C, strain cdc73, active compounds read low 0.989 | S. cerevisiae deletion strains, locus YML016C, strain PPZ1, active compounds read low 0.964 | S. cerevisiae deletion strains, locus YML032C, strain rad52, active compounds read low 0.982 | S. cerevisiae deletion strains, locus YML124C, strain tub3, active compounds read low 0.992 | S. cerevisiae deletion strains, locus YMR078C, strain ctf18, active compounds read low 0.977 | S. cerevisiae deletion strains, locus YMR223W, strain ubp8, active compounds read low 0.991 | S. cerevisiae deletion strains, locus YMR263W, strain SAP30, active compounds read low 0.952 | S. cerevisiae deletion strains, locus YMR307W, strain GAS1, active compounds read low 0.991 | S. cerevisiae deletion strains, locus YNL067W, strain RPL9B, active compounds read low 0.998 | S. cerevisiae deletion strains, locus YNL128W, strain TEP1, active compounds read low 0.976 | S. cerevisiae deletion strains, locus YNL153C, strain GIM3, active compounds read low 0.998 | S. cerevisiae deletion strains, locus YNL233W, strain BNI4, active compounds read low 1.01 | S. cerevisiae deletion strains, locus YNL250W, strain rad50, active compounds read low 0.979 | S. cerevisiae deletion strains, locus YNL271C, strain bni1, active compounds read low 0.987 | S. cerevisiae deletion strains, locus YNL298W, strain CLA4, active compounds read low 0.964 | S. cerevisiae deletion strains, locus YNL307C, strain MCK1, active compounds read low 0.986 | [2] 0.986 | S. cerevisiae deletion strains, locus YNR052C, strain pop2, active compounds read low 0.989 | S. cerevisiae deletion strains, locus YOL006C, strain TOP1, active compounds read low 0.983 | S. cerevisiae deletion strains, locus YOL012C, strain htz1 0.943 | S. cerevisiae deletion strains, locus YOL147C, strain pex11, active compounds read low 0.991 | S. cerevisiae deletion strains, locus YOR061W, strain CKA2, active compounds read low 0.974 | S. cerevisiae deletion strains, locus YOR069W, strain VPS5, active compounds read low 1 | S. cerevisiae deletion strains, locus YOR136W, strain idh2, active compounds read low 0.995 | S. cerevisiae deletion strains, locus YOR144C, strain elg1, active compounds read low 0.991 | S. cerevisiae deletion strains, locus YOR184W, strain ser1, active compounds read low 0.985 | S. cerevisiae deletion strains, locus YOR316C, strain cot1, active compounds read low 0.975 | S. cerevisiae deletion strains, locus YPL055C, strain LGE1, active compounds read low 0.971 | [3] 0.997 | S. cerevisiae deletion strains, locus YPR119W, strain clb2, active compounds read low 0.995 | S. cerevisiae deletion strains, locus YPR141C, strain kar3, active compounds read low 0.964 | S. cerevisiae deletion strains, locus YPR163C, strain tif3, active compounds read low 0.99 | S. cerevisiae deletion strains, locus YPR167C, strain met16, active compounds read low 0.987 | S. cerevisiae deletion strains, strain wtn01, active compounds read low 0.98 | S. cerevisiae strains, strain wild type, active compounds read low 0.991

Nc1ncnc2c1nc(Sc1ccc(Cl)cc1)n2C1OC2COP(=O)(O)O[C@@H]2[C@@H]1O (stereo partly specified)
inactive: S. cerevisiae deletion strains, locus YAL040C, strain CLN3, active compounds read low 0.98 | [1] 0.999 | S. cerevisiae deletion strains, locus YDR363W, strain ESC2, active compounds read low 1.01 | S. cerevisiae deletion strains, locus YER002W, strain NOP16, active compounds read low 0.984 | S. cerevisiae deletion strains, locus YNL175C, strain NOP13, active compounds read low 1.01 | S. cerevisiae deletion strains, locus YNL197C, strain WHI3, active compounds read low 1.02 | S. cerevisiae deletion strains, locus YNL224C, strain SQS1, active compounds read low 0.995 | [2] 0.996 | S. cerevisiae deletion strains, locus YOR083W, strain WHI5 (second series), active compounds read low 1.02 | [3] 1
